PubChem BioAssay AID1053119 (Broad Institute, 2014)
Results with a measured potency or affinity are listed apart. Inconclusive results are not listed. Calls of active or inactive are those of the source.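 The calls were made as follows: active = signal loss from cell killing with fitted potency at or below twice the top valid dose; inconclusive = flat drop of 30 to 70%, or unreliable curve fit; inactive = opposite direction, flat within 30%, or weaker potency.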

Test: viability loss in A549 lung cancer cells – cell-based, cherry-picks, 26 µM top dose, cytotoxicity control, dose response (AID 1053119)

| Structure (SMILES) | outcome |
| --- | --- |
| Cc1ccc(C(O)c2ncc(-c3cccc4ccccc34)[nH]2)cc1F (stereo not given) | inactive |
| CCCCNC(=O)Nc1nc2ccc(CC)cc2s1 | inactive |
| CO[C@@H]1CN(C)C(=O)c2cc(NC(=O)Nc3ccc(Cl)c(Cl)c3)ccc2OC[C@H](C)NC[C@@H]1C | inactive |
| COC(=O)C[C@H]1CC[C@H]2[C@H](COc3ccc(NC(=O)Cc4cccs4)cc3C(=O)N2C)O1 | inactive |
| COc1ccc(-c2oc3ncnc(NCCCN4CCOCC4)c3c2-c2ccc(OC)cc2)cc1 | inactive |
| O=C(Nc1cc(Sc2nc3ccccc3s2)cc([N+](=O)[O-])c1)c1ccccc1F | inactive |
| S=C(NCC1CCCO1)Nc1ccc(Cl)cc1Cl (stereo not given) | inactive |
| O=S(=O)(c1ccccc1F)N1CC[C@H]2[C@H](CO)Nc3ccc(-c4cccc(F)c4)cc3[C@H]21 | inactive |
| O=C(OCC(O)C(O)COC(=O)c1ccccc1)c1ccccc1 (stereo not given) | inactive |
| O=S(=O)(c1cccc(F)c1)N1CC[C@@H]2[C@H]1c1cc(-c3cccc(F)c3)ccc1N[C@@H]2CO | inactive |
| Cc1ccc([N+](=O)[O-])cc1NC(=O)CN(C(=O)c1ccccc1Cl)C1CCCCC1 | inactive |
| C[C@@H]1CN([C@@H](C)CO)C(=O)c2cc(-c3ccncc3)cnc2O[C@@H]1CN(C)C(=O)Cc1cccnc1 | inactive |
| COc1cccc(-c2ccc3c(c2)[C@@H]2[C@@H](CCN2S(=O)(=O)c2cccc(OC)c2)[C@H](CO)N3)c1 | inactive |
| COc1cccc(CN2CCN(C(=O)c3ccc(-c4ccccc4)cc3)CC2)c1OC | inactive |
| CCc1ccc(NC(=O)CSc2nnc(-c3ccco3)o2)cc1 | inactive |
